About 79,000 compounds went through this panel and 15% of them were active in at least one assay; those are over-represented in the sample as a whole. A number with no mark means an inactive call. Calls of active or inactive are those of the source. Rule as the data show it: active = growth inhibition above about 70%; inactive = the rest.
How the values were obtained:
[1] = NCI Yeast Anticancer Drug Screen. Data for the rad50 strain (AID 155);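 also: 0% = growth of vehicle-only cultures of the same strain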; settings: S. cerevisiae rad50 strain growth inhibition, hits give high values
Summary of the method: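 Relative growth inhibition (compound vs vehicle) was measured in yeast with a defined repair-gene alteration.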

[2] = NCI Yeast Anticancer Drug Screen. Data for the mec2-1 strain (AID 157); settings: S. cerevisiae mec2-1 strain, hits give high values
Summary of the method: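 Compounds were applied to mec2-1 yeast cells. Their growth was then compared with that of vehicle-treated cultures to give growth inhibition.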

[3] = NCI Yeast Anticancer Drug Screen. Data for the sgs1 mgt1 strain (AID 161);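 also: 0% = growth of cultures given vehicle only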; settings: S. cerevisiae sgs1 mgt1 strain, hits give high values
Summary of the method: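 Percent growth inhibition was derived by comparing compound-exposed mutant yeast with vehicle-exposed cultures. The strain carries alterations in DNA damage repair.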

[4] = NCI Yeast Anticancer Drug Screen. Data for the cln2 rad14 strain (AID 165);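 also: 0% = growth equal to vehicle treated cultures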; settings: S. cerevisiae cln2 rad14 strain, hits give high values
Summary of the method: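 Strain: cln2 rad14 yeast, altered in cell cycle control and DNA damage repair. Read-out: growth inhibition vs vehicle.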

[5] = NCI Yeast Anticancer Drug Screen. Data for the bub3 strain (AID 167); settings: S. cerevisiae bub3 mutant strain, hits give high values
Summary of the method: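 Screening used yeast with an engineered genetic alteration affecting cell cycle control. Compound-exposed cultures were compared with vehicle cultures, and reduced growth was taken as inhibition.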

[6] = NCI Yeast Anticancer Drug Screen. Data for the mlh1 rad18 strain (AID 175); settings: S. cerevisiae mlh1 rad18 strain growth inhibition, hits give high values
Summary of the method: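 A repair-deficient yeast strain is exposed to test compound, and growth is scored relative to vehicle-treated controls.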

[7] = at 5.0 µM (retest, dose inferred, filed as 0.5)
[8] = at 50.0 µM (retest, dose inferred, filed as 5.0)

SMILES	growth inhibition [1, 7] [%]	growth inhibition [1, 8]	growth inhibition ([1]; at 50.0 µM)	growth inhibition [2, 7] [%]	growth inhibition [2, 8]	growth inhibition ([2]; at 50.0 µM)	growth inhibition [3, 7] [%]	growth inhibition [3, 8]	growth inhibition ([3]; at 50.0 µM)	growth inhibition [4, 7] [%]	growth inhibition [4, 8]	growth inhibition ([4]; at 50.0 µM)	growth inhibition [5, 7] [%]	growth inhibition [5, 8]	growth inhibition ([5]; at 50.0 µM)	growth inhibition [6, 7] [%]	growth inhibition [6, 8]	growth inhibition ([6]; at 50.0 µM)
CN1C=COC1N=C1CCCCC1 (configuration not stated)	13	10%	-24.2%	-1	-5%	-7%	-2	17%	-5.2%	11	0%	16.6%	18	10%	-13%	-13	6%	-32.1%
CC1CCC(C(C)C2C(O)CC3C4CCC5CC(O)CCC5(C)C4CCC32C)NC1 (configuration not stated)	3	98% (active)	91.8% (active)	1	96% (active)	82.2% (active)	6	97% (active)	93.2% (active)	-4	96% (active)	90% (active)	2	95% (active)	90% (active)	4	97% (active)	92.9% (active)
Oc1cccc(-c2nc(-c3ccccc3)c(-c3ccccc3)[nH]2)c1	57	58%	98.5% (active)	-2	22%	98.8% (active)	29	69%	53.1%	8	22%	99.2% (active)	32	43%	98.8% (active)	29	43%	98.5% (active)
CCCCCCCCCCCCCCCCOC(=O)C[n+]1ccc(C(N)=O)cc1	-2	97% (active)	98% (active)	-8	99% (active)	98.1% (active)	21	94% (active)	98.9% (active)	0	72% (active)	69.3%	-3	97% (active)	93% (active)	32	96% (active)	98.2% (active)
